Hits are enriched below; roughly 6.7% of the tested compounds scored in any of these assays.
Pf Dd2 growth – P. falciparum Dd2 growth inhibition. AID 1159554. 2.3% of 94,000 active. SYBR Green, 72 h; stronger effect = lower value. activity change, % at 10 µM; in the data active = activity change below about -80%; inconclusive = no clear call, values can overlap the other calls
T cruzi growth – T. cruzi proliferation inhibition. T. cruzi beta-gal in NIH3T3, GalScreen luminescence, 90 h. inhibition, % at 8.34 µM. 5.9% of 77,000 active. AID 624255;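 active = mean inhibition above about 93%, with at least 55% of replicates each passing it, limit read from the data, passing the limit was not always enough; inconclusive = only one of those two conditions holds; inactive = neither condition holds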
C diff growth – blocks growth of Clostridium difficile. 0.25% of 86,000 active. growth activity, negative = inhibition, % at 16 µg/mL (by protocol). AID 1259249. Clostridium difficile clinical isolate growth, OD600, 24 h; stronger effect = lower value;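 active = mean growth activity at or below -80% and every replicate also at or below -80%; inconclusive = mean at or below -80% but some replicate above -80%; inactive = mean growth activity above -80%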;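 note: 0% = DMSO wells and -100% = levofloxacin 16 µg/mL wells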
An asterisk follows results filed as active; ? = inconclusive; . = no result given.

SMILES | Pf Dd2 growth | T cruzi growth | C diff growth
CN(C)CC(=O)N1[C@H](C#N)[C@H](c2ccc(C#CC3CCCCC3)cc2)[C@@H]1CO | -33 | 93 | 4
CN1c2ccc(C#Cc3cccc(F)c3)cc2[C@H]2[C@H](CCN2S(=O)(=O)c2ccccc2F)[C@@H]1CO | 1 | 30 | -3
C[C@H](CO)N1C[C@H](C)[C@@H](CN(C)S(=O)(=O)c2ccccc2)Oc2ccc(NC(=O)Cc3cn(C)c4ccccc34)cc2C1=O | -87* | 29 | -1
C[C@@H]1CN([C@@H](C)CO)C(=O)c2c(c3ccccc3n2C)-c2ccccc2CO[C@@H]1CN(C)Cc1ccc(Oc2ccccc2)cc1 | -87* | . | 8
O=C(N[C@@H]1CC[C@@H](CCNS(=O)(=O)c2cccc(Cl)c2)O[C@@H]1CO)c1ccccc1 | -3 | 38 | 0
COc1cccc(C#Cc2ccc([C@H]3[C@@H](CO)N4C(=O)CN(C(C)=O)C[C@H]34)cc2)c1 | 14 | . | -9
CCCC#Cc1cnc2c(c1)C(=O)N([C@@H](C)CO)C[C@@H](C)[C@H](CN(C)C(=O)Nc1cc(F)ccc1F)O2 | -83* | . | -9
C[C@@H]1CN([C@H](C)CO)C(=O)c2cc(NC(=O)CCC(F)(F)F)ccc2O[C@@H](C)CCCCO[C@H]1CN(C)Cc1ccncc1 | 26 | 85 | 1
C[C@@H]1CN([C@H](C)CO)S(=O)(=O)c2ccc(-c3cccnc3)cc2O[C@@H]1CN(C)C(=O)NC1CCCCC1 | 38 | 31 | 0
C[C@@H]1CN([C@H](C)CO)C(=O)Cc2cc(NC(=O)Nc3ccc4c(c3)OCO4)ccc2O[C@@H]1CN(C)C(=O)Nc1ccc(F)cc1 | 2 | -1 | -13
C[C@H]1CCCCO[C@H](CN(C)C(=O)Nc2ccc(F)cc2)[C@@H](C)CN([C@@H](C)CO)C(=O)c2cc(NC(=O)C3CCCCC3)ccc2O1 | -86* | 75 | -6
C[C@H](CO)N1C[C@H](C)[C@@H](CN(C)C(=O)Nc2cccc(C(F)(F)F)c2)OCc2ccccc2-c2c(n(C)c3ccccc23)C1=O | -86* | . | 23
CCC(=O)N1[C@H](CO)[C@H](c2ccc(C3=CCCC3)cc2)[C@H]1CNC1CCCC1 | -78 | . | -3
C[C@@H]1CN([C@@H](C)CO)C(=O)Cc2cc(NC(=O)Nc3ccccc3)ccc2O[C@@H]1CN(C)Cc1ccc(C(=O)Nc2ccccc2N)cc1 | -80 | 52 | -6
C[C@H](CO)N1C[C@H](C)[C@@H](CN(C)C(=O)Nc2cccc3ccccc23)OCCCC[C@H](C)Oc2ccc(NC(=O)Nc3ccc(F)cc3)cc2C1=O | 17 | 93 | -14
CC(C)(C)[S@@](=O)N1Cc2cc(C(=O)NCCc3ccncc3)nc(-c3cccc(-c4cccc(C#N)c4)c3)c2[C@H]1CCO | -43 | 78 | .
COc1ccccc1-c1cnc2c(c1)C(=O)N([C@H](C)CO)C[C@@H](C)[C@H](CN(C)C(C)=O)O2 | 35 | 9 | -3
C[C@H](CO)N1C[C@H](C)[C@@H](CN(C)Cc2ccc(Cl)c(Cl)c2)Oc2c(NC(=O)Nc3ccc4c(c3)OCO4)cccc2C1=O | -38 | 85 | .
CCCC#Cc1cnc2c(c1)C(=O)N([C@@H](C)CO)C[C@@H](C)[C@H](CN(C)C(=O)NC1CCCC1)O2 | -38 | 7 | 9
CCC(=O)N1C[C@H]2[C@@H](c3ccccc31)[C@@H](CO)N2C(=O)CC | -21 | 60 | -5
C[C@H]1CN([C@@H](C)CO)C(=O)c2c(c3ccccc3n2C)-c2ccccc2CO[C@H]1CN(C)Cc1ccc(-c2ccccc2)cc1 | -88* | . | 9
COCC(=O)Nc1ccc2c(c1)OC[C@@H](C)N(Cc1cc(F)ccc1F)C[C@@H](C)[C@@H](OC)CN(C)C2=O | 9 | 40 | .
C[C@@H]1CN([C@@H](C)CO)C(=O)c2cccc(NC(=O)Nc3ccccc3)c2O[C@@H]1CN(C)C(=O)Nc1ccccc1 | -91* | 59 | -6
C[C@H](CO)N1C[C@H](C)[C@@H](CN(C)C(=O)[C@H](C)c2ccccc2)OCc2ccccc2-c2c(n(C)c3ccccc23)C1=O | -94* | . | 10
Cc1ccc(S(=O)(=O)N(C)C[C@H]2OCCCC[C@H](C)Oc3ccc(NC(=O)C4CCCCC4)cc3C(=O)N([C@@H](C)CO)C[C@H]2C)cc1 | -89* | 63 | 4
SMILES | Pf Dd2 growth | T cruzi growth | C diff growth
C[C@@H]1CN([C@H](C)CO)C(=O)Cc2cc(NS(=O)(=O)c3ccc(F)cc3)ccc2O[C@@H]1CN(C)Cc1ccc(C(=O)Nc2ccccc2N)cc1 | -78 | . | 5
O=C(C1CCOCC1)N1C[C@H]2[C@@H](c3ccccc31)[C@@H](CO)N2C(=O)Nc1cccc(F)c1 | 3 | -16 | 3
COc1ccccc1NC(=O)N1CCCCN2[C@H](CO)[C@H](c3ccc(-c4cccc(F)c4)cc3)[C@H]2C1 | -66 | 28 | 51
CC(C)NC(=O)N(C)C[C@H]1OCCCC[C@@H](C)Oc2ccc(NS(=O)(=O)c3ccc(Cl)cc3)cc2C(=O)N([C@H](C)CO)C[C@H]1C | . | -69 | 9
COc1cccc(-c2ccc([C@@H]3[C@@H](CO)N4C(=O)CN(C(=O)C5CCC5)C[C@@H]34)cc2)c1 | -35 | . | -3
COc1ccc2c3c(n(C)c2c1)[C@@H](CO)N(Cc1ccccc1)CC31CN(C)C1 | -2 | . | 45
CN(C)C(=O)c1ccc(-c2ccc3c(c2)[C@@H]2[C@@H](CCN2C(=O)c2ccccc2F)[C@H](CO)N3)cc1 | -4 | 43 | 15
COc1ccc(S(=O)(=O)N(C)C[C@H]2OCCCC[C@@H](C)Oc3ccc(NC(=O)NC(C)C)cc3C(=O)N([C@@H](C)CO)C[C@@H]2C)cc1 | . | -12 | -4
C[C@H](CO)N1C[C@H](C)[C@@H](CN(C)Cc2ccc(C(=O)Nc3ccccc3N)cc2)Oc2ccc(NC(=O)Cc3ccccc3)cc2CC1=O | -83* | . | 1
C[C@H]1CN([C@@H](C)CO)C(=O)c2c(c3ccccc3n2C)-c2ccccc2CO[C@@H]1CN(C)Cc1ccccc1C(F)(F)F | -85* | . | 18
C[C@H]1CN([C@@H](C)CO)C(=O)Cc2cc(NC(=O)Nc3ccc(F)cc3)ccc2O[C@@H]1CN(C)Cc1ccc2c(c1)OCO2 | -13 | . | -5
COc1ccc(CN(C)C[C@H]2OCCCC[C@@H](C)Oc3ccc(NC(=O)Nc4ccc(OC)cc4)cc3C(=O)N([C@@H](C)CO)C[C@@H]2C)cc1 | -65 | 81 | .
CC(C)NC(=O)Nc1ccc2c(c1)CC(=O)N([C@@H](C)CO)C[C@H](C)[C@@H](CN(C)C(=O)Nc1cccc3ccccc13)O2 | 27 | 12 | -4
C[C@@H]1CCCCO[C@H](CN(C)Cc2ccc(C(F)(F)F)cc2)[C@@H](C)CN([C@@H](C)CO)C(=O)c2cc(NC(=O)Nc3ccccc3)ccc2O1 | -82* | 70 | 6
C[C@@H]1CN([C@H](C)CO)C(=O)c2cc(NS(=O)(=O)c3cccs3)ccc2O[C@@H]1CN(C)Cc1ccc(C(=O)Nc2ccccc2N)cc1 | -87* | . | 2
C[C@H](CO)N1C[C@H](C)[C@H](CN(C)Cc2ccc3c(c2)OCO3)Oc2ccc(NC(=O)Nc3ccc4c(c3)OCO4)cc2CC1=O | 33 | 27 | -15

From PubChem
